Compound activity deposited in PubChem BioAssay by Buhrlage Lab, Dana-Farber Cancer Institute and Novartis Institutes for BioMedical Research (Cambridge, Mass).
This is a sample that favours compounds with a hit; in the whole collection about 12% have one here.
USP8 block: human USP8 deubiquitinase inhibition | inhibition, % at 20 µM | 4.2% of 47,000 active | AID 1645853 | P40818 | purified USP8, Ub-rhodamine cleavage fluorescence, 30 min
USP17 block: inhibitors of human USP17 deubiquitinase | 6.5% of 47,000 active | A8MUK1 | AID 1645855 | inhibition, % at 50 µM | purified USP17, Ub-rhodamine cleavage fluorescence, 3 h
USP30 inh: inhibitors of human USP30 deubiquitinase; purified USP30, Ub-rhodamine cleavage fluorescence; AID 1645860; inhibition, % at 25 µM; Q70CQ3; 5.3% of 47,000 active
Target sequence (Q70CQ3 whole entry, looked up): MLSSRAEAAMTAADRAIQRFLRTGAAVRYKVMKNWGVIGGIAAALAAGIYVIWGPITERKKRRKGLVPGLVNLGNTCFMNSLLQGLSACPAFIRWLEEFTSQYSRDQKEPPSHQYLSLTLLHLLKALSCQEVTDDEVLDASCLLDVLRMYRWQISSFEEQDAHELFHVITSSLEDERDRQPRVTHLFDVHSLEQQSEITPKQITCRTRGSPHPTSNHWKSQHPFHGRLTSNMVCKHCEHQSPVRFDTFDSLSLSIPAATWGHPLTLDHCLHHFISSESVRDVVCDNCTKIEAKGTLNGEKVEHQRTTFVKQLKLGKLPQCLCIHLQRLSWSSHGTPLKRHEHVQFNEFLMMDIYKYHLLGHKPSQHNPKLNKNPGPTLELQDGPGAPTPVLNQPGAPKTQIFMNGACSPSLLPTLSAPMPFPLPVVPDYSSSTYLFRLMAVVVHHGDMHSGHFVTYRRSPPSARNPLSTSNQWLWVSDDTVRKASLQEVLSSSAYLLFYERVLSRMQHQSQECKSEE
* = called active by the depositor; i = inactive; nt = no result shown. No stated cut-off is given here; in the data, active means inhibition above about 30%; inactive means the rest.

SMILES	USP8 block	USP17 block	USP30 inh
c1cc(-c2nccc(CN3CCCC4(CCCCC4)C3)n2)ccn1	37*	14	24
C[C@H]1O[C@@H]2C3=C(C(=O)[C@H]4O[C@H]4[C@@H]3O)[C@@H]1[C@@H]1[C@@H](C)OC=C3[C@@H](O)[C@@H]4O[C@@H]4C(=O)[C@]312	2	-26	-17
CC1CC[C@]2(NC1)O[C@H]1C[C@H]3[C@@H]4CC[C@H]5C[C@@H](O[C@@H]6O[C@H](CO)[C@H](O[C@@H]7O[C@H](CO)[C@@H](O)[C@H](O[C@@H]8OC[C@@H](O)[C@H](O)[C@H]8O)[C@H]7O[C@@H]7O[C@H](CO)[C@@H](O)[C@H](O)[C@H]7O)[C@H](O)[C@H]6O)CC[C@]5(C)[C@H]4CC[C@]3(C)[C@H]1[C@@H]2C (some centres not stated)	-12	62*	41*
CN1CC[C@@H]2[C@H]1CCCCN2C(=O)COc1ccc(F)cc1	-50	-29	-32
C=C1[C@H]2C[C@@]3(C4C[C@@H]5[C@@]6(C)CC[C@H](O)[C@@]5(C4N(CC)C6)[C@@H]3CC2=O)[C@@H]1O	-4	0	nt
c1ccc(CCN2CCc3nc4cccnc4cc3C2)nc1	-302	-174	i
COc1cc(O)cc2c1C(=O)O[C@@H](C)CCCC(=O)CCCCC2	-14	12	21
COCC(O)C1OC(=O)C(O)CC2C=CC3C4OC2(/C(C)=C\C1C)C3C(O)C(COC)C4OC(=O)c1ccc[nH]1 (configuration not stated)	3	0	38*
O=C(COc1cccc(-n2cnnn2)c1)Nc1ccc(Cl)cc1C(=O)c1ccccc1	1	2	-25
COc1oc(C2C/C(=C\C(C)=C\c3ccc([N+](=O)[O-])cc3)CO2)c(C)c(=O)c1C (configuration not stated)	3	-7	5
Cc1cc(CN2C[C@H](Oc3ccccn3)[C@H]3OCCC[C@H]32)no1	-94	-45	-63
COc1ccc(C2c3cccn3-c3ccccc3CN2C(=O)CCC(=O)NC2CC2)cc1 (configuration not stated)	1	-5	-65
Cc1cc(CN2C[C@H](OCC(=O)N(C)C)[C@H]3OCCC[C@H]32)no1	9	4	5
C/C=C1/CN2CC[C@]34C(=C(C(=O)OC)[C@H]1C[C@H]23)Nc1c(O)cccc14	86*	37*	-99
CO[C@@H]1C[C@H]2C=C[C@H]3[C@H]4O[C@]2(/C(C)=C/[C@@H](C)[C@@H]([C@H](C)O)OC1=O)[C@@H]3[C@H](O)[C@@H](C)[C@H]4O	0	-10	9
CCCCC[C@H](O)C1C(=O)O[C@H](C)[C@@H](O)/C=C/C=C/C=C\C=C/C=C(\C)[C@@H](O)[C@H](O)[C@H](O)C[C@H](O)C[C@@H](O)C[C@@H](O)C[C@@H](O)C[C@H]1O (some centres not stated)	-103	-89	-235
Cc1nn(Cc2ccccc2Cl)c(C)c1C(=O)Nc1ccc2c(c1)OCCO2	8	9	6
CC(=O)N(C)[C@@H]1[C@H]2[C@@H]3CCN2C[C@H]1O3	8	5	13
O=C1NCC2(CCCN(Cc3ccncc3)C2)Oc2ccccc21 (configuration not stated)	-4	-60	-192
O=C1CSC(c2ccc3c(c2)OCO3)c2cnn(C3CCCCC3)c2N1 (configuration not stated)	-50	-31	-6
COc1ccc2c(c1)nc(C(F)(F)F)n2C1CCN(Cc2ccc(O)cc2)CC1	-2	-20	-69
CN1CCCC[C@@H]2N(C(=O)Cn3ccc(=O)[nH]c3=O)CCC[C@@]21C	2	12	31*
CC(C)CCN1CC2C(=O)Nc3ccccc3C2C1 (configuration not stated)	-78	-15	-13
COC1=C(C2=C(OC)C(=O)c3cc4c(c(O)c3C2=O)C(=O)OC(C)C4)C(=O)c2c(cc3c(c2O)C(=O)OC(C)C3)C1=O (configuration not stated)	-27	70*	-42
COCCN1CCC2(COCc3c(C)nc(NCC4CC4)nc32)C1 (configuration not stated)	4	4	19
SMILES	USP8 block	USP17 block	USP30 inh
COc1cccc2c1NC(=O)C21CCN(C(=O)Nc2cccc3ccccc23)CC1	97*	92*	20
COCC(C)NC(=O)c1cc2cccnc2n(Cc2ccc(F)cc2)c1=O (configuration not stated)	-1	38*	31*
COc1ccc2c(c1)NC(=O)C21CCNCC1	-9	-10	-4
CO[C@H]1/C=C/C=C\C=C\C[C@H](OC(=O)[C@@H](C)NC(=O)C2CCCCC2)[C@H](C)[C@@H](O)/C(C)=C\CCc2cc(O)cc(c2O)NC(=O)C1	-4	33*	-36
N#Cc1ccc(NC(=O)CN2CC=C(c3ccccc3)CC2)cc1Cl	-5	-34	-199
O=C(NCc1ccco1)c1cc2cccnc2n(Cc2ccccc2)c1=O	-3	-31	-91
O=C(Nc1ccccc1)N1CCC2(CC1)C(=O)Nc1c(Oc3ccccc3)cccc12	5	-27	2
Cc1cccc(-n2c(CSc3nc4ccccc4[nH]3)nc3ccccc3c2=O)c1C	-222	1	1
CN1C(=O)[C@@]23C[C@]4([C@@]56C[C@]78SS[C@](CO)(C(=O)N7[C@@H]5Nc5ccccc56)N(C)C8=O)c5ccccc5N[C@@H]4N2C(=O)[C@]1(CO)SS3	1	-32	68*
O=C1C=CC(O)C2C1CC13SSC4(CC5C(=O)C=CC(O)C5N4C1=O)C(=O)N23 (configuration not stated)	3	-17	60*
O=C(Cc1ccc2c(c1)CCC2)N1CCCCC1CN1CCOCC1 (configuration not stated)	3	-11	-20
Cc1nn(Cc2ccccc2)c(Cl)c1C(=O)NC1CCCc2ccccc21 (configuration not stated)	11	56*	35*
CO[C@H]1[C@H](C)[C@@H]([C@H]2CC[C@H]([C@@H]3CC[C@H]([C@@]4(C)O[C@]5(O[C@H](C[C@@H]6O[C@](O)([C@@H](C)C(=O)O)[C@@H](C)[C@H](O[C@@H]7CC[C@H](OC)[C@@H](C)O7)[C@@]6(C)OC)C[C@@H](OC)[C@H]5C)[C@H](C)[C@H]4OC)O3)O2)O[C@](C)(O)[C@@H]1C	4	8	26
CC(C)N1CC[C@@H]2[C@@H](CO[C@H]2CNC(=O)c2ccno2)C1	-115	-8	2
C=C/C(=C/C(=O)C[C@H](C)C[C@@H](C)CC[C@H](O)[C@H](C)C(=O)CC(O)[C@H](C)[C@@H](C)OC(=O)C[C@@H](O)C1=C(C)C(=O)OC1=O)CC (some centres not stated)	77*	88*	54*
CC1Oc2cc3c(-c4c(O)cc(O)c5c(O)c6c(cc45)OC(C)C(C)C6=O)c(O)cc(O)c3c(O)c2C(=O)C1C (configuration not stated)	59*	81*	35*
O=C(Nc1nccs1)[C@H]1CN2CCC1C[C@@H]2Cn1cc(-c2ccccc2)nn1 (some centres not stated)	-7	-27	-21
